# An excerpt weighted towards active compounds, which were near 6.3% of everything screened.
# Gal4-VP16 FLuc – Gal4-VP16 reporter inhibition counter-screen; Drosophila S2 Gal4-VP16 UAS-luciferase, luminescence, 20 h; Potency, µM (doses to about 53.6 µM), usual class: inhibitors; hit rate 3.5% among 310,000; AID 2546;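 also: Gal4-VP16 expression switched on by copper sulfate through the metallothionein promoter; nearly all actives have a fitted effect of over 50% in size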
# RORg inh – ROR gamma (mouse) transcription inhibition; P51450; Drosophila S2 Gal4-RORgamma UAS-luciferase reporter, 20 h; Potency, µM (top dose mostly 53.6 µM), most hits filed as inhibitors; hit rate 5.4% among 310,000; AID 2551; also: nearly all actives have a fitted effect of over 60% in size
# Target sequence (P51450 whole entry, looked up, the tested form may be a part): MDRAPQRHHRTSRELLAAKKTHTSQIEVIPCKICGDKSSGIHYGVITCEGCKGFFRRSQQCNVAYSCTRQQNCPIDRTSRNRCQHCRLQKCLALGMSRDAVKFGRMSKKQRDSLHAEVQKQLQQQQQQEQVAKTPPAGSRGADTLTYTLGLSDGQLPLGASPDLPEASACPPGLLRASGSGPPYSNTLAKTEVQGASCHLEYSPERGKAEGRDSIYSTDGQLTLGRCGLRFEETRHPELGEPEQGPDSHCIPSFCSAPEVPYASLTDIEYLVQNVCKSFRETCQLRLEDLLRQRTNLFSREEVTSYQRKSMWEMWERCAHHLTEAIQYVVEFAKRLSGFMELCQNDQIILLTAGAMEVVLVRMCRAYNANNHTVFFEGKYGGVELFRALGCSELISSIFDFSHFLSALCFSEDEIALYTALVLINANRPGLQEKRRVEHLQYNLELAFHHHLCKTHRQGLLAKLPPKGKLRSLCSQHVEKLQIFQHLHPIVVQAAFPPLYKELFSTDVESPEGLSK
#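 Drosophila Schneider cells stably carrying a metallothionein-driven Gal4 DBD–ROR gamma fusion and a UAS-Photinus luciferase reporter were exposed to compound for 1 hr, then induced with copper sulfate (700 uM final) for 20 hr at ambient temperature before luminescence reading.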
# ATXN2 expr inh – inhibitors of ATXN2 expression; HEK-293 ATXN2-luciferase reporter, luminescence, 24 h; Potency, µM (titrated, usually from 57 µM), actives largely listed as inhibitors; hit rate 0.72% among 360,000; AID 1745845; also: nearly all actives have a fitted effect of over 55% in size
#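 ATXN2-luciferase reporter cells (luciferase flanked by upstream and downstream ATXN2 gene portions) were treated 24 h at 37 °C with compounds at up to 57 uM. SteadyGlo luminescence gave expression; GF-AFC fluorescence gave viability.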
# TGFb inhibitor – inhibitors of TGF-b signaling | HepG2 CAGA-GFP TGF-b/SMAD3 reporter, GFP fluorescence, 18 h; TGF-beta stimulated, 500 pg/mL final | Potency, µM (highest dose often 46.1 µM), usual class: inhibitors | hit rate 1.2% among 410,000; also: nearly all actives have a fitted effect of over 65% in size
#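 HEPG2 CAGA-GFP reporter cells (1000/well, DMEM with 1% FBS) received compounds, then recombinant TGF-beta at 500 pg/mL final for 18 hours at 37 degrees C. Per-cell GFP summed per well was normalised to unstimulated and stimulated DMSO controls before curve fitting.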
# HepG2 viability – counter-screen for TGF-b inhibitors: cytotoxicity in HepG2 cells; HepG2 CAGA-GFP viability, ATP luminescence, 18 h; Potency, µM (series often up to 46.1 µM), usual class: cytotoxic; AID 588856; hit rate 0.76% among 410,000
#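 HepG2 CAGA-GFP cells (1000/well, DMEM with 1% FBS) received compound, then TGF-beta at 500 pg/mL final, and were incubated 18 hours at 37 degrees C. Viability was read by CellTiter-Glo luminescence. Media-only wells were set as complete cell-killing and DMSO as no toxicity.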
# ATXN viability – reduces viability in counter-screen for ATXN expression inhibitors. S2 cells (HEK-293 line with an ATXN2-luciferase reporter) viability, CellTiter-Fluor protease fluorescence, 24 h. Potency, µM (doses to about 56.7 µM), hits mostly cytotoxic. hit rate 0.49% among 400,000. AID 651635; also: nearly all actives have a fitted effect of over 40% in size
# A number is an active result; – = inactive; ? = inconclusive; · = no result given; [ ] = remark or other dose. Calls follow the shape of the dose curve; as a rule, active = well fitted curve in the direction sought with a large enough effect; inconclusive = small, poorly fitted or top-dose-only effect, or another doubt; inactive = no such curve, though single readings can be large; an effect the other way counts as inactive or inconclusive.
SMILES,Gal4-VP16 FLuc,RORg inh,ATXN2 expr inh,TGFb inhibitor,HepG2 viability,ATXN viability
CC(=C\c1ccccc1)/C=C1/SC(=S)N(CCCC(=O)O)C1=O,0.63µM,?,?,–,–,–
CCOC(=O)CSc1ccc(-c2nc3ccccc3[nH]2)cn1,–,–,–,–,–,–
CC(C)(C)OC(=O)NS(=O)(=O)NOCc1ccccc1,·,·,·,–,–,·
O=C(NCCNc1ccc([N+](=O)[O-])cc1)c1cccc(Br)c1,–,?,–,–,–,·
CCC(CC)C(=O)N(C)c1c(C)nc2c(OCc3cc(Cl)cc(Cl)c3)cccn12,·,·,–,12.6µM,–,–
O=C1COc2ccccc2C(c2nc3ccccc3[nH]2)N1Cc1ccccc1 (stereo not drawn),·,·,–,·,·,?
CC(C)(C)[C@H](N)C(=O)N[C@H]1CCC2C3CC=C4C[C@@H](O)CC[C@]4(C)C3CC[C@@]21C (stereo partly drawn),·,·,?,14µM,–,·
Cn1c(=O)n(C)c2cc(NC(=O)CCl)ccc21,?,11µM,–,–,–,·
O=C(CSc1nnnn1C1CC1)N1CCN(c2cccc(Cl)c2)CC1,·,·,–,–,–,–
Cc1oc2ncnc(N3CCCCC3)c2c1C(=O)NCC1CCN(Cc2ccc(F)cc2)CC1,·,·,–,–,–,–
O=C(N/N=C/c1ccc(Sc2ccccn2)o1)c1cccc([N+](=O)[O-])c1,11µM,4µM,–,–,–,–
N=C1SCC(=O)N1c1ncc(Cc2ccccc2Cl)s1,0.71µM,126µM,?,?,–,?
CCc1nnc(NC(=O)c2ccc(S(=O)(=O)N3CCCC(C)C3)cc2)o1 (stereo not drawn),0.63µM,0.22µM,–,–,–,–
NNC(=O)c1sc2cc(C(F)(F)F)cnc2c1-c1cccnc1,?,14µM,–,–,–,–
CC1=NOC(=O)/C1=C/c1ccc(O)c(Cl)c1,16µM,11µM,–,–,–,–
Cc1cc(C(=O)c2ccccc2)c(NC(=O)CCl)s1,–,–[10 µM],–,–,–,?
CCn1nnc2cc(C(=O)NCCc3ccccc3F)ccc21,11µM,?,?,–,–,–
Cc1ccc(NC(=O)c2oc3ccccc3c2NC(=O)C2CCCCC2)cc1,·,·,–,–,–,–
S=C(NCCC(c1ccccc1)c1ccccc1)Nc1ccc(Cl)cc1,?,7.94µM,?,20µM,–,?
NC(=S)N/N=C/c1cn(CCC(=O)O)nc1-c1cccc(Br)c1,–,?,–,–,–,–
Fc1ccccc1COc1cccc(/C=N/n2cnnc2)c1,–,–,–,–,–,–
CCc1cc(C(=O)c2ccc(Br)cc2)c(NC(=O)CN(CC)CC)s1,11µM,6.3µM,–,–,–,–
CCc1ccc(C(=O)CN(C#N)c2nc(C)cc(C)n2)cc1,–,11µM,–,?,11µM,?
COc1ccc(-c2nc3cnccn3c2NCc2ccccc2)cc1SC1CCCCC1,·,·,?,?,–,·
Cc1ccccc1N/N=C/c1c(C)nc2ccccn12,–,10µM,–,–,–,–
SMILES,Gal4-VP16 FLuc,RORg inh,ATXN2 expr inh,TGFb inhibitor,HepG2 viability,ATXN viability
CCOc1cc2[nH]c(=S)n(CCOC)c(=O)c2cc1OCC,8.9µM,2.8µM,–,–,–,–
COc1ccc(CCn2c(=O)c3cccnc3n(CC(=O)Nc3c(C)cccc3C)c2=O)cc1OC,·,·,·,–,–,·
CCSc1nc2c([nH]c3ccccc32)c(=O)n1-c1cccc(OC)c1,·,·,–,?,–,–
Cc1ccccc1-c1cc2nc(Oc3cccc(F)c3)n(C)c(=O)c2s1,·,·,–,–,–,–
N#Cc1c(N2CCCC(O)C2)nc(N)c2c(N)nc3c(c12)CC(=O)N3C12CC3CC(CC(C3)C1)C2 (stereo not drawn),?,4µM,?,–,–,?
CCSc1nnc(NC(=O)c2nc(S(=O)(=O)Cc3ccc(F)cc3)ncc2Cl)s1,11.2µM,?,?,?,–,?
CCN1CCN(c2csc3ccc(C)cc3c2=O)CC1,·,·,–,–,–,–
S=C(N/N=C/c1ccccc1Cl)Nc1cccc(Cl)c1Cl,11.2µM,0.398µM,·,–,–,–
Cc1ccc(CNC(=O)Cc2csc(Nc3nc(=S)[nH]c4ccccc34)n2)cc1,7.1µM,1.4µM,·,·,·,·
O=C1OC(/C(=C\Nc2ccc(F)cc2F)[N+](=O)[O-])c2ccccc21 (stereo not drawn),?,14µM,–[11.3 µM],–,–,–
Cc1ccc(Nc2nc(N3CCOCC3)c3ccccc3n2)cc1,?,–,–,?,–,–
COCC(=O)N(CCc1ccc(OC)cc1)Cc1nc2ccccc2c(=O)[nH]1,7.1µM,5µM,–,–,–,–
C=CCN1/C(=C(\C#N)C2=NS(=O)(=O)c3ccccc32)N(C)c2ccccc21,?,11µM,–,–,–,–
CNC(=O)c1[nH]cnc1C(=O)N[C@@H](Cc1ccccc1)C(=O)OC(C)(C)C,?,7.9µM,–,–,–,–
CCSc1nnc(-c2ccc(C)cc2)c2ccccc12,–,–,–,–,–,–
C#CCOCCOCCOCCNc1nc(N2CCN(C(=O)CCCCCCCCCCNC(=O)[C@H]([C@@H](C)CC)n3cc(CCCCCN)nn3)CC2)nc(N2CCN(C(=O)CCCCCCCCCCNC(=O)[C@H](CO)n3cc(CCCCCN)nn3)CC2)n1,·,·,?,?,14.1µM,22.4µM
CCOC(=O)C(C(=O)N(C)C)c1ncc(C(F)(F)F)cc1Cl (stereo not drawn),–,–,–,–,–,–
CN(C)c1ccc(/C=C2\CCc3ccccc32)cc1,·,·,·,–,–,·
CCCCCCn1c(=O)c(Cc2ccccc2)c(O)c2ccccc21,–,–,–,–,–,–
COc1ccc(-c2cc(C(F)(F)F)nc(SCC(=O)N3CCC(C)CC3)n2)cc1,·,·,–,–,–,–
O=C(/C=C/Nc1ccc([N+](=O)[O-])cc1Br)c1cccc2ccccc12,?,2.5µM,–,–,–,–
Cc1nn(Cc2ccc(Cl)cc2)c(C)c1NC(=O)CSc1nc2c(c(C(F)(F)F)n1)CCc1ccccc1-2,–,–,?,–,0.63µM,?
Nc1nc(-c2nn(Cc3ccccc3F)c3ncccc23)ncc1C1CC1,12.6µM,1.78µM,·,·,·,·
CS(=O)(=O)N(CC(=O)N/N=C/c1cc([N+](=O)[O-])ccc1Cl)c1ccccc1,–,–,–,–,–,–
Cn1c(=O)oc2cc(S(=O)(=O)Nc3ccc(F)cc3)ccc21,–,–,–,–,4µM,–
O=C(O)c1ccc2cc(-c3ccc(O)c(C45CC6CC(CC(C6)C4)C5)c3)ccc2c1,?,?,1.9µM,·,·,·
C1=Nc2ccccc2/C1=C/c1c[nH]c2ccccc12,·,·,·,–,–,·
O=C(NCCc1cccs1)C1CC(c2cccc(F)c2)=NO1 (stereo not drawn),?,–,–,–,–,–
Cc1ccc(-c2cn3nc(C)c(C)nc3n2)cc1,10µM,7.9µM,6.3µM,–,–,·
CC(C)(CNC(=S)NCCc1ccccc1)CNC(=S)NCCc1ccccc1,8.9µM,?,?,16µM,–,?

# Assay outcomes from PubChem BioAssay.
